Test results taken from PubChem BioAssay (NCI).
The panel holds about 79,000 compounds, 15% with a hit somewhere; the sample as a whole holds those more often. Active and inactive are the calls of the source. No stated cut-off is given here; in the data, active means growth inhibition above about 70%; inactive means the rest.

Legend:
[1] = NCI Yeast Anticancer Drug Screen. Data for the rad50 strain (AID 155);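 further: 0% = growth of vehicle-only cultures of the same strain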; conditions: S. cerevisiae rad50 strain growth inhibition; at 50.0 µM; active compounds read high
Method in brief: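 Readout: growth inhibition relative to vehicle-treated cultures. Compound exposure was carried out in a genetically defined yeast strain deficient in DNA damage repair.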

[2] = NCI Yeast Anticancer Drug Screen. Data for the mec2-1 strain (AID 157); conditions: S. cerevisiae mec2-1 strain, at 50.0 µM, active compounds read high
Method in brief: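 Growth inhibition is read against vehicle-treated controls after compound exposure of the mec2-1 yeast strain, which is defective in DNA damage repair or cell cycle control.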

[3] = NCI Yeast Anticancer Drug Screen. Data for the sgs1 mgt1 strain (AID 161);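 further: 0% = growth of cultures given vehicle only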; conditions: S. cerevisiae sgs1 mgt1 strain, at 50.0 µM, active compounds read high
Method in brief: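 Yeast cells carrying a defined DNA-repair defect were exposed to test compounds. Growth inhibition was measured relative to vehicle-treated controls.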

[4] = NCI Yeast Anticancer Drug Screen. Data for the cln2 rad14 strain (AID 165);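 further: 0% = growth equal to vehicle treated cultures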; conditions: S. cerevisiae cln2 rad14 strain, at 50.0 µM, active compounds read high
Method in brief: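 Growth inhibition, relative to vehicle-treated controls, is the read-out. The test organism is a yeast strain with defined genetic alterations, cln2 rad14.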

[5] = NCI Yeast Anticancer Drug Screen. Data for the bub3 strain (AID 167); conditions: S. cerevisiae bub3 mutant strain, at 50.0 µM, active compounds read high
Method in brief: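 Readout: yeast growth inhibition, expressed relative to vehicle-only wells. The test organism is a mutant strain from a panel with lesions in DNA repair or checkpoint genes.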

[6] = NCI Yeast Anticancer Drug Screen. Data for the mlh1 rad18 strain (AID 175); conditions: S. cerevisiae mlh1 rad18 strain growth inhibition; at 50.0 µM; active compounds read high
Method in brief: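 Cells of a genetically altered yeast strain, deficient in DNA damage repair, were treated with compound. Their growth was then compared with that of vehicle-treated cultures to give inhibition.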

Measured: growth inhibition

O=P(OCCCCCl)(OCCCCCl)C(Cl)Cl
inactive: [1] -6.4% | [2] -11.6% | [3] 0.65% | [4] 5.8% | [5] 4.5% | [6] 6.5%

C[n+]1ccccc1-c1ccc[n+](CCCCC[n+]2cccc(-c3cccc[n+]3C)c2)c1
inactive: [1] 4.45% | [2] -8.6% | [3] -5.5% | [4] -22.4% | [5] -1.5% | [6] 8.15%

COc1ccc2nc3c4ccccc4scc-3c2c1
active: [1] 99.4% | [2] 99.5% | [3] 99.5% | [4] 99.2% | [5] 99.2% | [6] 99.3%

CN(C)[C@@H]1C(=O)C(C(N)=O)=C(O)[C@]2(O)C(=O)C3C(=O)c4c(O)ccc(Cl)c4[C@](C)(O)[C@H]3C[C@@H]12 (stereo not given in full)
inactive: [1] -6.15% | [2] 7.5% | [3] 22.8% | [4] -2.35% | [5] 3.15% | [6] -2.9%

CCN(CC)c1ccc([P+](=O)O)cc1
inactive: [1] 6.45% | [2] -9.45% | [3] -9.4% | [4] -27.6% | [5] -7.4% | [6] -8.4%

CCCCOP(=O)(Cc1ccccc1)Oc1ccccc1 (stereo not given)
inactive: [2] 32% | [3] 68.8% | [4] 50.4% | [5] 35.3% | [6] 27.6%
active: [1] 73%

CCOC(=O)C1C2(C(C)=O)C=Nc3c(C#N)cnn3C12C(=O)OCC (stereo not given)
inactive: [1] 0.9% | [2] -3.35% | [3] 4.85% | [4] 28.4% | [5] 4.2% | [6] -7.95%

ClC12OOC(c3ccccc3)(O1)C(c1ccccc1)c1ccccc12 (stereo not given)
inactive: [1] 14.2% | [2] 24.1% | [3] 34.9% | [4] 51.9% | [5] 10.8% | [6] 44.5%

COc1ccc2c(c1O)C13C=C(OS(=O)(=O)c4ccc(C)cc4)C=CC1C(C2)N(C)CC3 (stereo not given)
inactive: [1] 40.3% | [2] -4.2% | [3] 34.9% | [4] 13.9% | [5] -1.85% | [6] 3.55%

CCCC(OP(=S)(OCC)OCC)c1ccc(Cl)cc1 (stereo not given)
inactive: [1] -22.5% | [2] -1.5% | [3] 2.9% | [4] -32.3% | [5] 39% | [6] -1.15%

CCOC(=O)COc1cc(Cl)c(S(=O)(=O)F)cc1Cl
active: [1] 98.8% | [2] 92.3% | [3] 97.3% | [4] 93.1% | [5] 98.3% | [6] 98%

COc1ccc(C2C=C(c3ccc4c(c3)OCO4)Oc3c2c(=O)oc2ccccc32)cc1OC (stereo not given)
inactive: [1] 11.5% | [2] 4.1% | [3] 10.1% | [4] 16.4% | [5] 22.7% | [6] 37%

CCCCNC(=O)CCl
inactive: [1] 13.4% | [2] 13.7% | [3] 9.15% | [4] -0.4% | [5] 9.3% | [6] 13.8%

COC(=O)CP(=O)(OC)OCC(F)(F)F (stereo not given)
inactive: [1] -32.8% | [2] -14.4% | [3] -23.5% | [4] -6% | [5] -33.6% | [6] -25.3%

O=c1c2ccccc2nc(-c2ccccc2Cl)n1-c1nnc(C(F)(F)F)s1
inactive: [1] -13.8% | [2] -13.1% | [3] 18.3% | [4] 6.15% | [5] -13.2% | [6] -6.5%

CCCCOP(=O)(O)SP(=O)(O)OCCCC
inactive: [1] -13.8% | [2] 17.1% | [3] 10.6% | [4] 20.9% | [5] 2.3% | [6] -3%

CCOC(=O)c1c(SC)nc(-c2ccc(Cl)cc2)sc1=N
inactive: [1] 18.4% | [2] 19.6% | [3] 24.8% | [4] 25.9% | [5] 28.1% | [6] -19.7%

[C-]#[O+].[C-]#[O+].[C-]#[O+].[Cr].c1ccc(P(CC[PH+](CC[PH+](CC[PH+](c2ccccc2)c2ccccc2)c2ccccc2)c2ccccc2)c2ccccc2)cc1 (stereo not given)
inactive: [1] 36.3% | [2] 13.6% | [3] 41.5% | [4] 18.6% | [5] 33.8% | [6] 37.8%

O=C1OCC2(CO)SC(c3ccccc3)NC12 (stereo not given)
inactive: [1] -11.1% | [2] -0.3% | [3] -17.1% | [4] -20.6% | [5] -4.6% | [6] -7.45%

O=C1Cc2ccccc2C(=O)N1CCN1CCOCC1
inactive: [1] 4.05% | [2] -14.2% | [3] -3.95% | [4] 1.55% | [5] -1.5% | [6] 1.55%

CC(C)(C)NCC(COc1ccc([N+](=O)[O-])cc1)OP(c1ccccc1)c1ccccc1 (stereo not given)
inactive: [1] 15.7% | [2] 6.25% | [3] 2.25% | [4] 23.6% | [5] 14.8% | [6] 21.3%

Nc1nnc(N)n1N
inactive: [1] 15.8% | [2] -21.2% | [3] -8.15% | [4] -20.3% | [5] 1.5% | [6] -1.65%

CC(=O)C1=C(O)C2C3c4c[nH]c5cccc(c45)CC3C(C)(C)N2C1=O (stereo not given)
inactive: [1] 22.6% | [2] -11% | [3] 23.9% | [4] -12.8% | [5] 15% | [6] 21.8%

CC1(C)N=C(N)N=C(N)N1c1ccc(CCc2cc(Cl)ccc2S(=O)(=O)F)c(Cl)c1
active: [1] 99.5% | [2] 99.7% | [3] 99.7% | [4] 99.2% | [5] 99.3% | [6] 99.5%

Cc1ccccc1.[C-]#[O+].[C-]#[O+].[C-]#[O+].[W]
inactive: [1] -11.5% | [2] -1.2% | [3] 2% | [4] 28.2% | [5] 24.9% | [6] -8.05%

CC(C)c1ccc(CCN)cc1
inactive: [1] 6.25% | [2] 3.5% | [3] -19.8% | [4] -0.2% | [5] 5.65% | [6] -6.1%

O=[N+]([O-])c1cccc2cccnc12
inactive: [1] -11.4% | [2] -13.8% | [3] 6.75% | [4] 4.2% | [5] 0.4% | [6] -1.75%

O=C(c1ccccc1)N1CC(Cl)CN(C(=O)c2ccccc2)CC(Cl)C1 (stereo not given)
inactive: [1] 21.4% | [2] 26% | [3] 37.8% | [4] 14.8% | [5] 16.3% | [6] 25.6%

COC1=CC=C2[C@@H]3Cc4ccc(OC)c5c4[C@]2(CCN3CCCl)C1O5 (stereo not given in full)
inactive: [1] 27% | [2] -5.35% | [3] 4.75% | [4] 8.2% | [5] 6.85% | [6] 10.6%

CCP(=S)(CC)P(=S)(CC)CC
inactive: [1] -1.35% | [2] -21.4% | [3] -14.6% | [4] -9.2% | [5] -11.8% | [6] 7.45%

O=C=Nc1ccc(Cl)cc1
inactive: [1] -10.2% | [2] -14.9% | [3] -8.3% | [4] -21.4% | [5] -2.45% | [6] -15.9%

CC(C)(C#N)O[N+](=O)[O-]
inactive: [1] 0.1% | [2] 7.3% | [3] -4.7% | [4] -16.8% | [5] -0.7% | [6] 0.2%

O=[N+]([O-])C1CCC(O)C([N+](=O)[O-])C1 (stereo not given) (tested in a mixture with another compound)
inactive: [2] 37.7% | [4] 69.3% | [5] 13.6%
active: [1] 71.8% | [3] 93.7% | [6] 86.8%

N#CC(C#N)=Cc1ccccc1O
inactive: [1] -8.35% | [2] -2.35% | [3] -1.95% | [4] -5.95% | [5] -19.8% | [6] -9.7%

O=C(Nc1cc(S(=O)(=O)O)cc2cc(S(=O)(=O)O)c(N=Nc3ccc([As](=O)(O)O)cc3)c(O)c12)c1ccc([N+](=O)[O-])cc1
inactive: [1] 12.7% | [2] 1.7% | [3] -7.45% | [4] -9.1% | [5] -3.4% | [6] 6.55%

NCCn1ccc2ccccc21
inactive: [1] 8.2% | [2] -21.2% | [3] 5.35% | [4] 7.35% | [5] -0.4% | [6] 18.2%

CC(=O)OC1CC2(O)C(CCC3(C)C(c4ccc(=O)oc4)CCC32O)C2(C)CCC(O)C=C12 (stereo not given)
inactive: [1] 7.25% | [2] -11.4% | [3] -1.75% | [4] -1.75% | [5] -3.4% | [6] 14.8%

O=C1NC(=S)NC(=O)C1=Cc1ccncc1
inactive: [1] -19% | [2] -46.9% | [3] -7.7% | [4] 9.55% | [5] -26.9% | [6] -10.3%

O=S(=O)(O)O.[Cr+3].[NH-]CC[NH-].[NH-]CC[NH-].[NH-]CC[NH-]
inactive: [1] -20.7% | [2] -20.1% | [3] 0.75% | [4] -36.5% | [5] 10% | [6] 7.25%

O=C(Nc1ccc(Cl)cc1C(=O)c1ccccc1)c1ccc([N+](=O)[O-])cc1
inactive: [1] -1.4% | [2] -3.1% | [3] -0.5% | [4] -40.1% | [5] 4.2% | [6] 12.8%
